Measured values taken from the supplement of paper PMC10849652.
About 8,800 targets were measured; listed, in parts, are those with a hit and a random draw of the rest. About 0.5% of all pairs of compound and target were hits.

What was measured:
Experiment in all cases: log2 fold change, soluble protein after heating vs DMSO (PISA); higher = thermal stabilisation; K562 lysate, 10 uM; active = over 0.2 and 3.5 SD of the protein, either way, in both replicates (recomputed)
[1] = compound: CN1CC[C@H](c2c(O)cc(O)c3c(=O)cc(-c4ccccc4Cl)oc23)[C@H](O)C1 [alvocidib]
How it was run: (§1)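 Following dounce homogenisation of K562 pellets in PBS pH 7.4 with 1 mM MgCl2, crude extract at 1 mg/mL protein was incubated for 30 min with 10 μM compound. Aliquots were then heated for 3 min over 48°C-58°C and pooled, NP-40 was added to 0.5% at 4°C, and soluble protein was recovered as the supernatant at 21,000xg for 90 min. Channel-sum-equalised TMTpro 16plex LC-MS/MS quantified this protein. Each value, from duplicates, is a log-two fold change in thermal stability relative to solvent controls.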

[2] = compound: CN1CCc2c(c3ccccc3n2Cc2ccc(C(=O)NO)cc2)C1 [Tubastatin A]
How it was run: as §1

[3] = compound: CNC(=O)C1=CC=CC=C1NC2=NC(=NC=C2Cl)NC3=C(C=C(C=C3)N4CCOCC4)OC
How it was run: as §1

[4] = compound: CNC(=O)c1ccc(Nc2ncc(C(F)(F)F)c(NCc3nccnc3N(C)S(C)(=O)=O)n2)cc1 [defactinib]
How it was run: as §1

[5] = compound: CNc1nc(-c2ccc3c(N)n[nH]c3c2)cc(N2C[C@@H](C(=O)NC3CCCCC3)CC[C@H]2C)n1
How it was run: as §1

[6] = compound: COC(=O)N[C@@H](C)CNc1nccc(-c2cn(C(C)C)nc2-c2cc(Cl)cc(NS(C)(=O)=O)c2F)n1 [encorafenib]
How it was run: as §1

[7] = compound: COC(=O)[C@H](CCSC)NC(=O)C1=C(C=C(C=C1)NC[C@H](CS)N)C2=CC=CC=C2
How it was run: as §1

[8] = compound: COc1cc(Nc2ncc3c(n2)-c2ccc(Cl)cc2C(c2c(F)cccc2OC)=NC3)ccc1C(=O)O [alisertib]
How it was run: as §1

[9] = compound: COc1cc2nc(-c3cc(F)ccc3O)nc(N[C@@H]3CNC[C@H]3C(C)(C)O)c2cc1OC
How it was run: as §1

[10] = compound: COc1cc2ncnc(Nc3ccc(F)c(Cl)c3)c2cc1OCCCN1CCOCC1 [gefitinib]
How it was run: as §1

[11] = compound: CS(=O)(=O)CCNCc1ccc(-c2ccc3ncnc(Nc4ccc(OCc5cccc(F)c5)c(Cl)c4)c3c2)o1 [lapatinib]
How it was run: as §1

[12] = compound: CS(=O)(=O)N1CCN(Cc2cc3nc(-c4cccc5[nH]ncc45)nc(N4CCOCC4)c3s2)CC1 [pictilisib]
How it was run: as §1

[13] = compound: C[C@@H](Oc1cc(-c2cnn(C3CCNCC3)c2)cnc1N)c1c(Cl)ccc(F)c1Cl [crizotinib]
How it was run: as §1

[14] = compound: C[C@H](C1=CC=C(C=C1)C(=O)NC2=C3C=CNC3=NC=C2)N
How it was run: as §1

[15] = compound: C[C@H](Nc1ncnc2nc[nH]c12)c1cc2cccc(Cl)c2c(=O)n1-c1ccccc1 [duvelisib]
How it was run: as §1

[16] = compound: Cc1cc(Nc2cc(CN3CCOCC3)c3nc(C)c(Cc4ccc(Cl)cc4F)n3n2)n[nH]1 [gandotinib]
How it was run: as §1

[17] = compound: Cc1cc(Nc2cc(N3CCN(C)CC3)nc(Sc3ccc(NC(=O)C4CC4)cc3)n2)n[nH]1 [tozasertib]
How it was run: as §1

[18] = compound: Cc1ccc(-n2nc(C(C)(C)C)cc2NC(=O)Nc2ccc(OCCN3CCOCC3)c3ccccc23)cc1 [doramapimod]
How it was run: as §1

[19] = compound: Cc1ccc(NC(=O)c2ccc(CN3CC[C@H](N(C)C)C3)c(C(F)(F)F)c2)cc1Nc1nccc(-c2cncnc2)n1 [bafetinib]
How it was run: as §1

[20] = compound: Cc1cccc(CC(=O)N2CCc3c2ccc(-c2cn(C)c4ncnc(N)c24)c3F)n1
How it was run: as §1

Measured: log2 fold change

DFFB (UniProt O76075)
UniProt O76075, sequence (O76075 whole entry, looked up): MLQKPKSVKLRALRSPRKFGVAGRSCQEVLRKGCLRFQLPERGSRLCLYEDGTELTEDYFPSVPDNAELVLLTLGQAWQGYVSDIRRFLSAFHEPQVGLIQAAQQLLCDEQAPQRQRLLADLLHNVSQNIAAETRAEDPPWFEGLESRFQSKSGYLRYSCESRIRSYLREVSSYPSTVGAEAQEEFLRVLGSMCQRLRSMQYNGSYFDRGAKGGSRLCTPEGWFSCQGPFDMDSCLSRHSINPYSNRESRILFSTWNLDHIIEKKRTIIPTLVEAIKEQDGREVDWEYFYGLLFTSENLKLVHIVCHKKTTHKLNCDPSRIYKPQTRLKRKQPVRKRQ
active: [10] 0.231
inactive: [1] -0.042 | [2] -0.007 | [3] -0.022 | [4] -0.033 | [5] -0.022 | [6] -0.012 | [7] 0.015 | [8] -0.006 | [9] 0.011 | [11] 0.003 | [12] -0.016 | [13] 0.023 | [14] 0.003 | [15] -0.008 | [16] 0.015 | [17] 0.049 | [18] -0.07 | [19] -0.028 | [20] -0.021

DDA1 (UniProt Q9BW61)
inactive: [1] 0.024 | [2] -0.002 | [3] 0.015 | [4] -0.004 | [5] 0.031 | [6] 0.013 | [7] 0.021 | [8] -0.024 | [9] -0.003 | [10] -0.034 | [11] 0.011 | [12] -0.025 | [13] 0.025 | [14] -0.013 | [15] -0.013 | [16] -0.019 | [17] -0.037 | [18] 0.013 | [19] 0.011 | [20] -0.062

CNOT6L (UniProt Q96LI5)
inactive: [1] -0.091 | [2] 0.022 | [3] 0.022 | [4] 0.046 | [5] 0.013 | [6] 0.036 | [7] 0.066 | [8] -0.005 | [9] 0.037 | [10] -0.033 | [11] -0.03 | [12] -0.042 | [13] -0.076 | [14] -0.251 | [15] -0.001 | [16] 0.065 | [17] 0.064 | [18] 0.012 | [19] -0.1 | [20] 0.114

DOK1 (UniProt Q99704)
UniProt Q99704, sequence (Q99704 whole entry, looked up): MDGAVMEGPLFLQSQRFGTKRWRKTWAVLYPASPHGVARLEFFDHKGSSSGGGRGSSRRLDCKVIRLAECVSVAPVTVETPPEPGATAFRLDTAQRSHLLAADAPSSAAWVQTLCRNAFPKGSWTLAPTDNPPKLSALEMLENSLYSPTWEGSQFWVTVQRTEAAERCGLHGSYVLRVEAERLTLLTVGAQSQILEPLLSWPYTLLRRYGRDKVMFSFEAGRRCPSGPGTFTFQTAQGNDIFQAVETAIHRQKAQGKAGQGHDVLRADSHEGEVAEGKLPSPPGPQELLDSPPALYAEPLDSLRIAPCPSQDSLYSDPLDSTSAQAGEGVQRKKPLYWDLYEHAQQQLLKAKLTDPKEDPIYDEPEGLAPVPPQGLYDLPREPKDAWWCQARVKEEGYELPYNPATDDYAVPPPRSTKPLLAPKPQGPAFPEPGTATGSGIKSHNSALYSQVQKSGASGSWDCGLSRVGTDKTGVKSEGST
inactive: [1] -0.02 | [2] -0.135 | [3] 0.059 | [4] 0.059 | [5] -0.005 | [6] -0.007 | [7] 0.044 | [8] 0.082 | [9] 0.071 | [10] -0.102 | [11] 0.01 | [12] -0.026 | [13] 0.007 | [14] -0.056 | [15] -0.002 | [16] 0.042 | [17] 0.008 | [18] 0.044 | [19] -0.006 | [20] -0.001

CIC (UniProt I3L2J0)
inactive: [1] 0.005 | [2] -0.03 | [3] 0.072 | [4] 0.041 | [5] 0.035 | [6] -0.002 | [7] 0.052 | [8] -0.027 | [9] 0.158 | [10] -0.098 | [11] -0.074 | [12] -0.02 | [13] -0.002 | [14] -0.052 | [15] -0.047 | [16] 0.006 | [17] 0.02 | [18] -0.036 | [19] -0.08 | [20] 0.037

DDB2 (UniProt Q92466)
UniProt Q92466, sequence (Q92466 whole entry, looked up): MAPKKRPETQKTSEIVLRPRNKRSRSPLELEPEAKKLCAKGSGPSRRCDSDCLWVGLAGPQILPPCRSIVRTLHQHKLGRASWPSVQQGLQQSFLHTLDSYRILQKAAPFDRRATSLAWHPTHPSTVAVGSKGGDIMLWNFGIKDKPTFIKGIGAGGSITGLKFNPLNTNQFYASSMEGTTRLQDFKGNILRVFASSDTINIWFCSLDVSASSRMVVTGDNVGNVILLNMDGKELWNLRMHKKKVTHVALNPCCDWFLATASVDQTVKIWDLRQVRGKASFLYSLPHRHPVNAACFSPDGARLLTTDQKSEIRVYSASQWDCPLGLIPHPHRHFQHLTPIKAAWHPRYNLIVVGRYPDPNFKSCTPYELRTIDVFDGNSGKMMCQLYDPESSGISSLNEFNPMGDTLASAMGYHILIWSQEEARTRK
active: [4] 0.262
inactive: [1] 0 | [2] 0.06 | [3] 0.041 | [5] 0.069 | [6] 0.079 | [7] -0.065 | [8] 0.045 | [9] 0.055 | [10] -0.131 | [11] -0.03 | [12] -0.025 | [13] -0.025 | [14] -0.01 | [15] 0.014 | [16] 0.046 | [17] -0.026 | [18] 0.05 | [19] 0.023 | [20] 0.008

CTPS1 (UniProt P17812)
UniProt P17812, sequence (P17812 whole entry, looked up): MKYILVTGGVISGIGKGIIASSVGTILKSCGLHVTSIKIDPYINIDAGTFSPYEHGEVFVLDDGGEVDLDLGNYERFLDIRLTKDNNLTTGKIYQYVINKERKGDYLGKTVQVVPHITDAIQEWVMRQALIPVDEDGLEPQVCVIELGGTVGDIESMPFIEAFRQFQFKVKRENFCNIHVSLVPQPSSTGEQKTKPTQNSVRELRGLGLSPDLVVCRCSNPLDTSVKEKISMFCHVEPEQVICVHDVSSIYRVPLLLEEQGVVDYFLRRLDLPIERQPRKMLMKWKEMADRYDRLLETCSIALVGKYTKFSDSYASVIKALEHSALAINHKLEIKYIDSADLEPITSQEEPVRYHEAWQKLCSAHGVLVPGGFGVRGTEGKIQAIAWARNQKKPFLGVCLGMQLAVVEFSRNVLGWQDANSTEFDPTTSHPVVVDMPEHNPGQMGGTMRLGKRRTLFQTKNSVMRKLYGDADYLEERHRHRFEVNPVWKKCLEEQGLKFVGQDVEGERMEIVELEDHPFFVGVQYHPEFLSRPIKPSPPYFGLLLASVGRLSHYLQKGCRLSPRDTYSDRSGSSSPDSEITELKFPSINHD
inactive: [1] 0.006 | [2] -0.101 | [3] -0.021 | [4] 0 | [5] -0.048 | [6] 0.016 | [7] 0.038 | [8] -0.019 | [9] -0.001 | [10] -0.015 | [11] -0.007 | [12] -0.015 | [13] -0.044 | [14] 0.004 | [15] -0.003 | [16] -0.052 | [17] -0.004 | [18] 0.005 | [19] 0.078 | [20] 0.015

DNAJC1 (UniProt Q96KC8)
UniProt Q96KC8, sequence (Q96KC8 whole entry, looked up): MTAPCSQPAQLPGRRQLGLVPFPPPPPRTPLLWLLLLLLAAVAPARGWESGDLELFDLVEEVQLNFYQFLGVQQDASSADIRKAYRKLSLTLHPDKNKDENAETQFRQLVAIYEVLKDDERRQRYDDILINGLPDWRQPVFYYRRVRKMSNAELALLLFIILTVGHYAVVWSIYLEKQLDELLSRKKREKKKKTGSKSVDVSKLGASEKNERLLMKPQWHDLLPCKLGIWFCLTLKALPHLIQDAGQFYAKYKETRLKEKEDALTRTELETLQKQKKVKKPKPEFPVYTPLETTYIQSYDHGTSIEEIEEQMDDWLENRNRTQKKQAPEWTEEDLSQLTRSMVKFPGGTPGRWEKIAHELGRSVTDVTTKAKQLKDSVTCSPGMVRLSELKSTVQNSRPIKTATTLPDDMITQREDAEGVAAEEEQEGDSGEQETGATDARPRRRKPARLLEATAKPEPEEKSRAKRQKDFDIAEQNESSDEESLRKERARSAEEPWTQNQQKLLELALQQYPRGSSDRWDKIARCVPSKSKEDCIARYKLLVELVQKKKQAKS
inactive: [1] 0.016 | [2] -0.053 | [3] 0.013 | [4] 0.06 | [5] -0.059 | [6] 0.056 | [7] -0.257 | [8] 0.038 | [9] -0.104 | [10] 0.041 | [11] -0.057 | [12] 0.013 | [13] -0.086 | [14] 0.033 | [15] -0.046 | [17] 0.019 | [18] -0.117 | [19] 0.001 | [20] -0.064
active: [16] -0.262

CSNK2A2 (UniProt P19784)
UniProt P19784, sequence (P19784 whole entry, looked up): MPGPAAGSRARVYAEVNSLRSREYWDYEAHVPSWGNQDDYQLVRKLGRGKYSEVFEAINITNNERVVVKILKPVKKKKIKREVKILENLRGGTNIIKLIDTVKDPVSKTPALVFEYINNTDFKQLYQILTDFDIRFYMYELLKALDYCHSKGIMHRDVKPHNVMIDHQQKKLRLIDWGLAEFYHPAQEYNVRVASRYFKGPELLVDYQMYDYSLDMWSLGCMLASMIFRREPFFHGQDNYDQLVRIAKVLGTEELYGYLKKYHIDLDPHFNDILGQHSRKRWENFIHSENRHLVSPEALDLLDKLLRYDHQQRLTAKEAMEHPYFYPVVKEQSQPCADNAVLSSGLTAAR
inactive: [1] 0.101 | [2] -0.059 | [3] 0.321 | [4] 0.172 | [5] -0.022 | [6] -0.047 | [7] 0.012 | [8] 0.078 | [9] 0.135 | [10] 0.004 | [11] -0.116 | [12] 0.057 | [13] -0.071 | [14] 0.099 | [15] -0.02 | [16] -0.1 | [17] -0.035 | [18] -0.015 | [19] 0.009 | [20] -0.041

CTNNBL1 (UniProt Q8WYA6)
UniProt Q8WYA6, sequence (Q8WYA6 whole entry, looked up): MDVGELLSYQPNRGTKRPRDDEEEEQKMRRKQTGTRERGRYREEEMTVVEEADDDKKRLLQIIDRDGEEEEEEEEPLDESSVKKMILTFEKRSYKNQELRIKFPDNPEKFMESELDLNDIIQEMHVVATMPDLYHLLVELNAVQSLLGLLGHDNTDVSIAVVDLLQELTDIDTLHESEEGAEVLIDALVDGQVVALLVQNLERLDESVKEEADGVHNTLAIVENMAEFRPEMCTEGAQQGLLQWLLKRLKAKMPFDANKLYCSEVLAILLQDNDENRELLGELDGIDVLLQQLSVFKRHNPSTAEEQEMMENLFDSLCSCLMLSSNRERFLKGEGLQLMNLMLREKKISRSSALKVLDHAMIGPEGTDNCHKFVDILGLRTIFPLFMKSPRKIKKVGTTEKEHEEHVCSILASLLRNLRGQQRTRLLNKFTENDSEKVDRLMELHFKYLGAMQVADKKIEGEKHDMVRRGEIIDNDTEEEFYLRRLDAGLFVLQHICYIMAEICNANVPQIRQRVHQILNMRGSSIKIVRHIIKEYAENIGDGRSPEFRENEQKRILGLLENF
active: [5] 0.417
inactive: [1] 0.027 | [2] 0.148 | [3] -0.004 | [4] -0.015 | [6] 0.023 | [7] 0.101 | [8] -0.013 | [9] -0.027 | [10] 0.022 | [11] 0 | [12] -0.011 | [13] -0.032 | [14] 0.015 | [15] 0 | [16] -0.058 | [17] 0.033 | [18] 0.058 | [19] -0.103 | [20] 0.043

DHRS3 (UniProt O75911)
UniProt O75911, sequence (O75911 whole entry, looked up): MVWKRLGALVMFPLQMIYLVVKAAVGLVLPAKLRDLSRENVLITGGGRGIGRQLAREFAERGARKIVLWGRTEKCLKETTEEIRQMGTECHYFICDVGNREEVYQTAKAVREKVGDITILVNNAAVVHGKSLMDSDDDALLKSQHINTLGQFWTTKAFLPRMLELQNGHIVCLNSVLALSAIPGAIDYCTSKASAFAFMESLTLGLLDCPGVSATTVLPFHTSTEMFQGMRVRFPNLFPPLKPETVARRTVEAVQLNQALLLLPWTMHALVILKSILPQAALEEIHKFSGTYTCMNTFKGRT
inactive: [1] -0.013 | [2] 0.105 | [3] 0.043 | [4] -0.006 | [5] 0.085 | [6] -0.044 | [7] 0.151 | [8] -0.006 | [9] -0.011 | [10] 0.071 | [11] 0.02 | [12] -0.051 | [13] -0.024 | [14] -0.044 | [15] -0.025 | [16] 0.059 | [17] -0.043 | [18] 0.035 | [19] -0.032 | [20] 0.011

DIAPH3 (UniProt Q9NSV4)
inactive: [1] 0.041 | [2] -0.195 | [3] 0.004 | [4] -0.024 | [5] -0.027 | [6] 0.118 | [7] 0.085 | [8] 0.056 | [9] -0.015 | [10] 0.06 | [11] 0.068 | [12] 0.005 | [13] 0.003 | [14] 0.039 | [15] -0.043 | [16] -0.102 | [17] -0.017 | [18] 0.036 | [19] -0.075 | [20] 0.135

COMT (UniProt P21964)
UniProt P21964, sequence (P21964 whole entry, looked up): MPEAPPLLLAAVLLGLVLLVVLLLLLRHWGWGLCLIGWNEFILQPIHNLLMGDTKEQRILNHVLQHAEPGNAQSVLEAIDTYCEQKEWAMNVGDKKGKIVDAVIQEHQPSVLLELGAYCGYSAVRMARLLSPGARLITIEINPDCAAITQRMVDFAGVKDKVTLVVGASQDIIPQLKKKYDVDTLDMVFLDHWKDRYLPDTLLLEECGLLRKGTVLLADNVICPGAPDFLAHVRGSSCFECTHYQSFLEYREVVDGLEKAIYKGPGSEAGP
inactive: [1] 0.012 | [2] -0.162 | [3] -0.016 | [4] 0.016 | [5] -0.013 | [6] 0.028 | [7] 0.059 | [8] 0.022 | [9] 0.025 | [10] 0.013 | [11] -0.006 | [12] -0.007 | [13] 0.019 | [14] -0.052 | [15] -0.015 | [16] -0.008 | [17] -0.008 | [18] 0.038 | [19] 0.012 | [20] 0.01

CIB1 (UniProt Q99828)
UniProt Q99828, sequence (Q99828 whole entry, looked up): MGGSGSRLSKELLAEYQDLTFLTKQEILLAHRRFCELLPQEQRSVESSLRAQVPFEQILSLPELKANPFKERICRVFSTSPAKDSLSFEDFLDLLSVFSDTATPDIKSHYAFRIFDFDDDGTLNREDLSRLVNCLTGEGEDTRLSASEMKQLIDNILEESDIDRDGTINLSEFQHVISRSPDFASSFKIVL
inactive: [1] -0.003 | [2] -0.037 | [3] 0.01 | [4] 0.038 | [5] 0.041 | [6] -0.001 | [7] -0.215 | [8] -0.031 | [9] 0.072 | [10] -0.124 | [11] -0.073 | [12] 0.047 | [13] -0.046 | [14] 0.023 | [15] -0.006 | [16] -0.008 | [17] 0.06 | [18] 0.051 | [19] 0.115 | [20] 0.059

DNAJC3 (UniProt Q13217)
inactive: [1] 0.004 | [2] 0.073 | [3] 0.005 | [4] 0.021 | [5] -0.029 | [6] 0.044 | [7] 0.011 | [8] 0 | [9] 0.005 | [10] 0.026 | [11] 0.01 | [12] -0.015 | [13] 0.047 | [14] 0.001 | [15] 0.046 | [16] 0.012 | [17] 0.014 | [18] -0.064 | [19] -0.002 | [20] -0.014

CSDE1 isoform 4 (UniProt O75534)
UniProt O75534, sequence (O75534 whole entry, looked up): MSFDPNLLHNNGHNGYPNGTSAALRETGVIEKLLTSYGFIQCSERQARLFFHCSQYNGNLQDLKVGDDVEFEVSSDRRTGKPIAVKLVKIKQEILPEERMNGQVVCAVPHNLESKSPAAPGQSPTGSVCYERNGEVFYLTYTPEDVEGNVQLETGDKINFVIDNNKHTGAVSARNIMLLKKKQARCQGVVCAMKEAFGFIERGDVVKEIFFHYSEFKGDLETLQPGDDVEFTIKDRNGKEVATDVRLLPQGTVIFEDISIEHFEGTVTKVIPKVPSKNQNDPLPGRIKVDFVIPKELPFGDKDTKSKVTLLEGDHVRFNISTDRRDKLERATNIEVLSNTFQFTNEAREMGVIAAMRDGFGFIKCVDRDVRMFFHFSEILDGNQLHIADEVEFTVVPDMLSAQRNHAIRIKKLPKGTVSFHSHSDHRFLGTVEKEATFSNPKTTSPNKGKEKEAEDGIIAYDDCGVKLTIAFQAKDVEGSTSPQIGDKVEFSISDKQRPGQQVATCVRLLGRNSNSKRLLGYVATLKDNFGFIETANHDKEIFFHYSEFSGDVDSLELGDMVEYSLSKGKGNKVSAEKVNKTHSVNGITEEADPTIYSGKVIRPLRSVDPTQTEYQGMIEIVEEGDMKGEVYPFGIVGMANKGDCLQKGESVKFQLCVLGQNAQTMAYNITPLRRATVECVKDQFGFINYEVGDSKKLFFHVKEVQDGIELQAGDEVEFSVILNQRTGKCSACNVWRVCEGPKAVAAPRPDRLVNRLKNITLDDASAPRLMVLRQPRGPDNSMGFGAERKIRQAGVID
active: [7] 0.209
inactive: [1] 0 | [2] -0.104 | [3] 0.01 | [4] 0 | [5] -0.014 | [6] -0.008 | [8] 0.004 | [9] -0.021 | [10] -0.014 | [11] 0.001 | [12] -0.004 | [13] -0.006 | [14] 0.041 | [15] -0.015 | [16] -0.095 | [17] 0.003 | [18] 0.005 | [19] -0.021 | [20] -0.017
